Where a structure was tested more than once in an assay, its records may differ in their call. Calls of active or inactive are those of the source. Rule for the calls: active = hit-call score of the fitted dose curve at least 0.9, where 1 is the maximum; inactive = score below 0.9.

This assay is described as follows: ATG_GRE_CIS: Attagene CIS-FACTORIAL HepG2 Assay for human Glucocorticoid Response Elements (GRE) (AID 2282947). The following applies: HepG2 GRE cis-reporter, Attagene multiplex mRNA; actives raise or lower the signal. On the procedure:
ATG_CIS is a cell-based, multiplexed-readout assay that uses HepG2, a human liver cell line, with measurements taken at 24 hours after chemical dosing in a 24-well plate.ATG_GRE_CIS is one of 52 assay component(s) measured or calculated from the ATG_CIS assay. It is designed to make measurements of mRNA induction, a form of inducible reporter, as detected with fluorescence intensity signals by Reverse transcription polymerase chain reaction (RT-PCR) and Capillary electrophoresis technology.Data from the assay component ATG_GRE_CIS was analyzed into 1 assay endpoint. This assay endpoint, ATG_GRE_CIS, was analyzed with bidirectional fitting relative to DMSO as the negative control and baseline of activity. Using a type of inducible reporter, measures of mRNA for gain or loss-of-signal activity can be used to understand the reporter gene at the transcription factor-level as they relate to the gene NR3C1. Furthermore, this assay endpoint can be referred to as a primary readout, because this assay has produced multiple assay endpoints where this one serves a reporter gene function. To generalize the intended target to other relatable targets, this assay endpoint is annotated to the nuclear receptor intended target family, where the subfamily is steroidal.
Human liver HepG2 cells are transiently transfected with multiple reporter transcription units (MRTUs) in 6-well plates using FuGene 6 reagent (Roche; 3 ml FuGene/1 mg DNA). The MRTU constructs are regulated by a cis-regulating element (promoter). […] A major difference between the CIS and TRANS system is that in CIS activities of endogenous TFs are measured, whereas the TRANS assay evaluates changes in activities of exogenous, chimeric NR-Gal4 proteins. […] At the end of 24 hour incubation, total RNA was isolated using TriZol reagent (Invitrogen). The isolated RNA is then reverse-transcribed using oligo(dT) primer and Mo-MLV reverse transcriptase (Invitrogen) with DNAse I (Ambion) treatment for 30 min. The one-tenth of the produced cDNA was amplified by PCR using Taq DNA polymerase (Invitrogen) and two reporter sequence-specific primers. The PCR products were fluorescently labeled by primer extension with 6-arboxyfluorescein (6-FAM) 5'-labeled reporter sequence-specific primer (2 min at 95 C, 20 s at 68 C and 10 min at 72 C) and these products were digested with 5U of HpaI (New England Biolabs) for 2h at 37 C. The fragments were purified using Qiaquick PCR columns (Qiagen), analyzed on an ABI 3130xL genetic analyzer (Applied Biosystems) with peak positions identified by using a set of X-rhodamine (ROX)-labeled MapMarker1000 molecular weight standards (BioVentures). The raw capillary electrophoresis data was processed using Attagraph software (Attagene).
Consider `C#C[C@]1(O)CC[C@H]2[C@@H]3CCC4=CC(=O)CC[C@@H]4[C@H]3CC[C@@]21C`, for which the compound was called inactive.

Consider `CCCCOCCO`, for which the compound was classed as inactive.

With `CCCCCCCCCCCCc1ccccc1S(=O)(=O)O`, the outcome was inactive. With `CC#C[C@]1(O)CC[C@H]2[C@@H]3CCC4=CC(=O)CCC4=C3[C@@H](c3ccc(N(C)C)cc3)C[C@@]21C`, the AC50 (in general, the midpoint of the concentration-response curve, whichever way the signal moves) is 26.7 µM (active) and the result was inactive. `O=C(O)Cc1cc(I)c(Oc2cc(I)c(O)c(I)c2)c(I)c1`: the outcome was inactive and the AC50 was 17.2 µM (active). With `O=C(OCCOCCOC(=O)c1ccccc1)c1ccccc1`, the call was inactive. With `OC1CCC(C2CCCCC2)CC1` (stereo not given), the outcome was inactive. As for `NC(=O)N1C(=O)C(C(=O)c2cc(Cl)cs2)c2cc(F)c(Cl)cc21` (stereo not given), the compound was called inactive.

With `CCc1nn(C2CCCCC2)c2cc(C3(C#N)CCC(C(=O)O)CC3)ccc12` (stereo not given), the result was inactive. In the case of `CCC(=C(c1ccc(O)cc1)c1ccc(OCCN(C)C)cc1)c1ccccc1`, the compound was classed as inactive and the AC50 was 13.1 µM (active).

Turning to `ClC1=C(Cl)C(Cl)(Cl)C(Cl)=C1Cl`, the compound was called inactive. For the compound `FC(F)(I)C(F)(F)C(F)(F)C(F)(F)C(F)(F)C(F)(F)I`, the AC50 is 18.1 µM (active).

With `OCCC(F)(F)C(F)(F)C(F)(F)C(F)(F)C(F)(F)C(F)(F)F`, the AC50 was 133 µM (active) and the call was inactive. In the case of `COCC(C)O` (stereo not given), the call was inactive. The same measure, in the same setting: as for `CCCCCCCCOC(=O)CCCCCCCCC(=O)OCCCCCCCC`, the entry is “inactive”; as for `c1ccc2c(c1)ccc1ccccc12`, “inactive”. Regarding `COc1ccc([N+](=O)[O-])cc1N`, the compound was classed as inactive. `Cc1cc(C)c(O)c(C)c1`: the compound was classed as inactive. In the case of `Cc1cc(CCN2CCN(c3nsc4ccccc34)CC2)cc2c1NC(=O)CC2(C)C`, the call was inactive.

As for `COCC(C)OCC(C)O` (stereo not given), the compound was classed as inactive.

For `Oc1cccc(O)c1`, the outcome was inactive. Turning to `CCCCCCCCC(=O)O`, the result was inactive.

`CCCOc1sc(C(=O)N2CCC(c3cc(CN)ccc3F)CC2)c(C)c1Br`: the compound was classed as inactive. Regarding `CC[C@H](c1ccc(O)cc1)[C@@H](CC)c1ccc(O)cc1`, the compound was classed as inactive. Consider `OC1CCCCC1`, for which the compound was classed as inactive.

With `CCCOC(=O)c1ccc(O)cc1`, the compound was classed as inactive. As for `CCCCCCCCCCCCN1CCCC1=O`, the compound was called inactive.

`Oc1cc2ccccc2c2ccccc12`: the result was inactive.

Turning to `CC1=C(/C=C/C(C)=C/C=C/C(C)=C/C(=O)O)C(C)(C)CCC1`, the call was inactive. For the compound `Cc1oc(-c2ccccc2)nc1CCOc1ccc(C[C@H](Nc2ccccc2C(=O)c2ccccc2)C(=O)O)cc1`, the compound was classed as inactive. On to `C=C(C)C(=O)OCCC(F)(F)C(F)(F)C(F)(F)C(F)(F)C(F)(F)C(F)(F)F`, for which the call was inactive.

On to `CC(C)(C)CC(C)(C)c1ccc(O)c(-n2nc3ccccc3n2)c1`, for which the outcome was inactive. For `CC(O)CO` (stereo not given), the call was inactive. On to `O=c1c(-c2ccc(O)cc2)coc2cc(O)ccc12`, for which the result was inactive. Regarding `CCCCCCCCCCCCCC[N+](C)(C)C`, the compound was called inactive. Same read-out and setting: as for `CC(=O)NC1(c2cccc(F)c2)CCN(CC[C@@]2(c3ccc(Cl)c(Cl)c3)CN(c3ccccc3)C(=O)CO2)CC1`, the entry is “inactive”.

The record behind these values is PubChem BioAssay (EPA / NIEHS).
